DUSP3 inh: VHR1 (DUSP3) phosphatase inhibition. actives 0.7% (n = 50,000). AID 1992. P51452. recombinant VHR phosphatase, colorimetric substrate read-out. inhibition, % at 20 µM; in the data active means inhibition above about 60%
Target sequence (P51452 whole entry, looked up): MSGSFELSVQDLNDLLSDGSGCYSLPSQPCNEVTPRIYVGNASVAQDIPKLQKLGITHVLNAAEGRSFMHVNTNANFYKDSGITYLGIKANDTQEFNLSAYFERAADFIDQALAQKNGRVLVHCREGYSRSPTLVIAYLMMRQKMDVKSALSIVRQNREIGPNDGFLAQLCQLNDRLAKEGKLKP
The depositor's hits bear a star. The sample as a whole holds a higher share of hits than the screen did.

SMILES	DUSP3 inh
Cc1cc(NC(=O)Nc2cccc(F)c2)no1	3
O=c1nc(N/N=C/c2c(O)ccc3ccccc23)cn[nH]1	2
CCCN1CCC(=NNC(=O)c2ccccc2O)CC1	-14
COc1ccc(-c2ccc(/C=C3\C(=O)NC(=O)N(c4ccc(Cl)cc4)C3=O)o2)c([N+](=O)[O-])c1	2
CCC(CO)N=Cc1c(O)n(-c2c(Cl)cccc2Cl)c2ccccc12 (centres undefined)	98*
COc1ccc(C2CC(=O)C3=C(C2)Nc2ccccc2NC3c2ccccc2)cc1 (centres undefined)	23
CCOC(=O)c1sc(NC(=O)CCCOc2ccc(Cl)cc2Cl)nc1C	-4
O=C1CC(c2ccccc2)CC2=C1C(c1coc3ccccc3c1=O)Nc1ccccc1N2 (centres undefined)	112*
COc1c(Br)cc(Cl)cc1/C=C1\C(=O)NC(=S)N(c2ccc(C)cc2)C1=O	4
CC1=C(C(=O)OCCc2ccccc2)C(c2ccccc2Cl)CC(=O)N1 (centres undefined)	-8
O=c1c2cc3c(=O)n(-c4nc5ccccc5s4)c(=O)c3cc2c(=O)n1-c1nc2ccccc2s1	-12
C=CCN1C(=O)/C(=C\c2ccc(-c3ccc([N+](=O)[O-])cc3Cl)o2)C(=O)NC1=S	18
COc1ccc(C(=O)/C=C\Nc2ccc3c(c2)OCO3)cc1OC	17
Fc1ccccc1-n1nnnc1SCc1cc2c(cc1Cl)OCO2	114*
O=C1NC(=S)N(c2ccccc2F)C(=O)/C1=C/c1ccc(I)o1	86*
CN1CC[C@@](O)(c2ccccc2)[C@@H]2CCC[C@@H]21	-10
COc1cc(/C=N/O)ccc1OCc1ccc(Cl)cc1	105*
Cc1c(Cl)cccc1N=C1NC(=O)/C(=C/c2cccc(O)c2)S1	2
CCOc1ccc(Nc2nc(-c3c(C)nc4cc(C)ccn34)cs2)cc1	88*
O=C(COc1ccc(Cl)cc1)Nc1nc(-c2ccc(Cl)cc2)cs1	2
CCCC1=NN2C(=N)/C(=C/c3ccc(-c4ccc(Cl)cc4Cl)o3)C(=O)N=C2S1	10
Cc1ccc(N2C(=O)CC(NCc3cccc(C(F)(F)F)c3)C2=O)cc1 (centres undefined)	-29
C=CCN1C(=O)/C(=C\c2ccc(-c3cc([N+](=O)[O-])ccc3C)o2)C(=O)NC1=S	74*
O=c1c2ccccc2nc(-c2ccccc2F)n1-c1cccc(Cl)c1	2
COc1ccc(OC)c(NC(=O)c2ccccc2[N+](=O)[O-])c1	-20
SMILES	DUSP3 inh
COC(=O)/C(=C/C(=O)c1ccc(C)cc1)Nc1ccc(Br)cc1	-13
CC1=NN(c2ccccc2)C(=O)/C1=C\c1ccc(N2CCOCC2)c([N+](=O)[O-])c1	16
O=C(c1cccc(Cl)c1)N1CCN(Cc2ccccc2[N+](=O)[O-])CC1	-9
CNC(=O)CN(c1ccc(OC)cc1)S(=O)(=O)c1ccc(OC)c(OC)c1	1
COc1ccc(N2C(=O)/C(=C\c3cc(OC)ccc3O)SC2=S)cc1	-32
COC(=O)c1ccc2c(c1)-c1ccc(C(=O)OC)c3cccc-2c13	-2
CC(=O)C(C(C)=O)C(c1ccc(C)o1)c1ccc(C)o1	11
Cc1ccc(Cc2cnc(NC(=O)c3ccc(Cl)cc3)s2)cc1	-5
CCCOC(=O)c1ccc(NC(=O)c2ccc(-c3cccc(Cl)c3)o2)cc1	109*
Cc1cccc(N2C(=O)NC(=O)/C(=C/c3cccn3-c3ccc([N+](=O)[O-])cc3)C2=O)c1	-2
COc1ccc(Cl)cc1/C=C1/C(=O)NN(c2cccc(Br)c2)C1=O	6
O=C(O)C1C2C=CC(C3CC23)C1C(=O)Nc1ccccc1Cl (centres undefined)	-3
COc1cc(/C=C2\C(=O)NN(c3ccc(Cl)c(Cl)c3)C2=O)c([N+](=O)[O-])cc1OC	7
O=c1nc(/C=C/c2ccc(Cl)cc2)cc(C(F)(F)F)[nH]1	-10
CCN(C(=O)c1sc(NC(=O)c2ccccc2F)c(C#N)c1C)C1CCCCC1	-8
CCOC(=O)c1[nH]nc2c1C(=O)N(c1ccc(OC)c(Br)c1)C2=O	4
COc1cccc2c1NC(c1ccccc1Cl)C1CC=CC21 (centres undefined)	-3
CCC1(c2ccccc2)OC(=O)C2C3CCCCC3=C3CCCCC3C21 (centres undefined)	-10
CCOC(=O)C(C#N)C(c1ccc(C)cc1)C1CCOC(C)(CC)C1 (centres undefined)	3
Cc1ccc2nc(-c3cc(NC(=S)NC(=O)c4ccco4)ccc3Cl)oc2c1	3
O=C1C(=O)N(Cc2ccc(Cl)c(Cl)c2)C2C=CC=CC12 (centres undefined)	-12
CC(C)(C)c1ccc(Cn2c(-c3nonc3N)nc3ccccc32)cc1	60*
OCc1nc2ccccc2n1Cc1ccccc1F	116*
O=S(=O)(Nc1cc(Cl)c(O)c2ccccc12)c1ccc(F)cc1	55
COc1ccccc1NC(=O)C1=C(C)NC(SCC(=O)c2ccccc2)=C(C#N)C1c1ccccc1 (centres undefined)	-83
SMILES	DUSP3 inh
Cc1nc(-c2ccccc2)nc(N/N=C/c2c(F)c(F)c(F)c(F)c2F)c1C	-20
O=C(CCN1C(=O)c2ccccc2C1=O)NCc1ccncc1	-18
O=C(c1ccncc1)N1CCN(S(=O)(=O)c2ccccc2)CC1	-6
Cc1cc(Cl)ccc1NC(=O)C(=O)N/N=C/c1ccccc1F	-15
Nc1ccc(Oc2ccc(N)c(N)c2)cc1N	75*
Cc1ccc(C2Nc3ccc(C(=O)c4ccccc4)cc3NC3=C2C(=O)CCC3)o1 (centres undefined)	101*
Fc1ccc(NC(=S)N2CCN(C/C=C/c3ccccc3)CC2)cc1	0
Cc1cccc(NC(=O)C2C3C=CC(C4CC34)C2C(=O)O)c1C (centres undefined)	100*
COC(=O)c1sc(NC(=O)COc2ccc3ccccc3c2)c(C(N)=O)c1C	97*
COc1ccccc1NC(=S)NC(=O)c1ccc(Cl)cc1	-7
O=C(/C=C/c1ccc2c(c1)OCO2)Nc1ccc(N2CCCCC2)cc1	-18
Cc1ccc(/C=C(\C#N)c2nc(-c3ccc(C)c(C)c3)cs2)o1	60
C=CCc1cc(/C=C2/C(=O)NC(=O)N(c3cccc(C)c3)C2=O)cc(OC)c1O	13
O=C(Nc1ccccc1C(F)(F)F)c1ccc2ccccc2c1	16
CN1C(=O)NC(=O)/C(=C/c2ccc(-c3ccc(C(=O)O)cc3)o2)C1=O	16
COC(=O)C1=C(C)NC(=O)CC1c1ccccc1C(F)(F)F (centres undefined)	-33
Cc1cc2oc(=O)cc(C)c2cc1[N+](=O)[O-]	-19
Cc1cc2nc(-c3cc(NC(=O)COc4ccc(Cl)cc4Cl)ccc3O)oc2cc1C	1
COC(=O)c1c(N)sc2c1CCC(c1ccccc1)C2 (centres undefined)	12
Cc1cc2[nH]c(=O)cc(-c3ccccc3)n2n1	-13
Cc1cccc(N(CC(O)CN(Cc2ccccc2)Cc2ccccc2)S(=O)(=O)c2ccccc2)c1 (centres undefined)	15
N#Cc1c(N)sc2c1CCCCCC2	18
Cc1c(C(=O)NCCO)c(-c2ccccc2)nn1-c1ccccc1	-2
COc1cc(C=Nc2ccc(Oc3ccc(N=Cc4ccc(O)c(OC)c4)cc3)cc2)ccc1O	16
N=C1S/C(=C\c2ccc(-c3cccc(C(=O)O)c3)o2)C(=O)N1c1ccc2c(c1)OCO2	9
COC(=O)C1=C(C)NC(=O)CC1c1ccc(Cl)c(Cl)c1 (centres undefined)	-26
CCOc1ccc(N2C(=O)CC(N3CCC(C(N)=O)(N4CCCCC4)CC3)C2=O)cc1 (centres undefined)	-36
CC(=O)Oc1cccc2c1C(=O)c1ccccc1C2=O	103
CCOc1ccccc1NC(=O)c1c(NC(=O)c2cccc(F)c2)sc2c1CCC(C)C2 (centres undefined)	116*
